Reference: PubChem BioAssay (Tox21)
Several values for one entry are separate records, joined by “and”; a condition that tells them apart may be missing. Equal values may be shown once. Results filed as inconclusive are left out. The source holds several records for some structures; these can differ, active in one and inactive in another. Activity calls are given as the source filed them. Unless noted, calls come from the whole dose curve; as a rule, active = well fitted curve in the direction sought with a large enough effect in the repeat runs; inconclusive = weak or mixed curves; inactive = no such curve, though single readings can be large; an effect the other way counts as inactive or inconclusive.

Key:
[1] = target: Peroxisome proliferator-activated receptor delta (Homo sapiens) (UniProt Q03181); experiment: qHTS assay to identify small molecule agonists of the peroxisome proliferator-activated receptor delta (PPARd) signaling pathway (AID 743212; calls by dose curve)
Peroxisome proliferator-activated receptor delta (Homo sapiens), sequence (Q03181 whole entry, looked up): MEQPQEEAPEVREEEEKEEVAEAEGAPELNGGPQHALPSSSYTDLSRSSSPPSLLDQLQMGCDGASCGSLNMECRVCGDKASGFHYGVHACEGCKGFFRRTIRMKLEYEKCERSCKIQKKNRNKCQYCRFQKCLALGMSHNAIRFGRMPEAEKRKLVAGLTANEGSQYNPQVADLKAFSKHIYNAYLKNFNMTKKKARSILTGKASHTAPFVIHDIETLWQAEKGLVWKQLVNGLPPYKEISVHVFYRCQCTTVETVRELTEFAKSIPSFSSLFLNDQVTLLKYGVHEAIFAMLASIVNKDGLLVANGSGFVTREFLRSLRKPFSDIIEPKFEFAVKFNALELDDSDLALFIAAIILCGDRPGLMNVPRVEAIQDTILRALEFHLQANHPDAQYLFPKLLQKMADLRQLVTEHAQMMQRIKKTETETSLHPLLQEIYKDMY
How it was run: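 A PPARd-bla HEK293H line with beta-lactamase under an Upstream Activator Sequence is treated with compounds at 37 C. Substrate loading for 2 h at room temperature precedes the fluorescence measurement.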

[2] = qHTS assay to identify small molecule antagonists of the peroxisome proliferator-activated receptor delta (PPARd) signaling pathway - cell viability counter screen (AID 743213); note: nearly all actives have a fitted effect of over 50% in size; note: potency is the fitted concentration of half-maximal effect
How it was run: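 Agonist-stimulated (L165041, 300 nM final) HEK293H PPARd UAS-bla cells are exposed to compounds for 17 h at 37 C, and ATP-based luminescence (CellTiter-Glo) from the same wells reports cytotoxicity.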

[3] = target: Peroxisome proliferator-activated receptor delta (Homo sapiens) (UniProt Q03181); experiment: qHTS assay to identify small molecule antagonists of the peroxisome proliferator-activated receptor delta (PPARd) signaling pathway (AID 743215; active = well fitted inhibition curve with a large enough effect in the signal ratio in the repeat runs, not every such curve was filed as active; the % refers to the signal ratio; note: potency is the fitted concentration of half-maximal effect)
How it was run: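 Antagonist-mode beta-lactamase reporter screen: HEK293H cells with UAS-bla under PPARd control, stimulated by 300 nM L165041 (final) alongside test compound for 17 h at 37 C, then FRET fluorescence after 2 h substrate incubation.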

[4] = qHTS assay to identify small molecule agonists of the farnesoid-X-receptor (FXR) signaling pathway - cell viability counter screen (AID 743218); note: nearly all actives have a fitted effect of over 45% in size; note: potency is the fitted concentration of half-maximal effect
How it was run: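 In GeneBLAzer FXR-UAS-bla HEK 293T cells, compounds act for 16 h at 37 C. Cell viability is then scored in the reporter wells by CellTiter-Glo, 30 min at RT, luminescence.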

[5] = qHTS assay to identify small molecule antagonists of the farnesoid-X-receptor (FXR) signaling pathway - cell viability counter screen (AID 743221; active = well fitted cell-killing curve with a large enough effect in the repeat runs, not every such curve was filed as active; note: nearly all actives have a fitted effect of over 50% in size; note: potency is the fitted concentration of half-maximal effect)
How it was run: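 HEK 293T FXR-bla cells, 5 h pre-incubation; compound + CDCA 50 uM final, 16 h, 37 C; beta-lactamase FRET read first, then CellTiter-Glo luminescence, 30 min RT.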

[6] = target: Vitamin D3 receptor (Homo sapiens) (UniProt P11473); experiment: qHTS assay to identify small molecule antagonists of the vitamin D receptor (VDR) signaling pathway (AID 743223; active = well fitted inhibition curve with a large enough effect in the signal ratio in the repeat runs, not every such curve was filed as active; the % refers to the signal ratio)
Vitamin D3 receptor (Homo sapiens), sequence (P11473 whole entry, looked up): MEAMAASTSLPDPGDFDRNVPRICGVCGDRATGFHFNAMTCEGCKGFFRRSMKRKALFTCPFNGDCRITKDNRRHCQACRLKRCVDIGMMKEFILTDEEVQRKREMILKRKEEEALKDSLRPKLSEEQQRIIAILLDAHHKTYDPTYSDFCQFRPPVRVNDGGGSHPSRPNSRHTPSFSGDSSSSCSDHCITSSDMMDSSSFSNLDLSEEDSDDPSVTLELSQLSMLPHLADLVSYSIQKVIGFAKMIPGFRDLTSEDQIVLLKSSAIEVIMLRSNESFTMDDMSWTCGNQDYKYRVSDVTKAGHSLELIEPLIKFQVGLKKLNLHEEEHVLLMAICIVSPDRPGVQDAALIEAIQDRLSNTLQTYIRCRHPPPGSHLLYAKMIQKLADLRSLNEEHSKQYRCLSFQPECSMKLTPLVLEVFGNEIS
How it was run: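 Beta-lactamase reporter read-out: FRET substrate fluorescence after 2 h at room temperature, following 16 h exposure of VDR-bla cells to test compound plus 3 nM (final) 1alpha,25-dihydroxyvitamin D3 agonist at 37C.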

[7] = qHTS assay to identify small molecule agonists of the vitamin D receptor (VDR) signaling pathway - cell viability counter screen (AID 743224); note: nearly all actives have a fitted effect of over 50% in size; note: potency is the fitted concentration of half-maximal effect
How it was run: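 VDR-bla cell line, quantitative HTS format; 16 h compound incubation (37C, 5% CO2); ATP-based CellTiter-Glo luminescence measured in the reporter assay wells.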

[8] = target: Vitamin D3 receptor (Homo sapiens) (UniProt P11473); experiment: qHTS assay to identify small molecule agonists of the vitamin D receptor (VDR) signaling pathway (AID 743222; calls by dose curve)
How it was run: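 Agonist activity measured in VDR-bla reporter cells. Exposure 16 h, 37C, 5% CO2; detection by B/G FRET substrate, 2 h RT.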

[9] = target: Bile acid receptor (Homo sapiens) (UniProt Q96RI1); experiment: qHTS assay to identify small molecule antagonists of the farnesoid-X-receptor (FXR) signaling pathway (AID 743217; active = well fitted inhibition curve with a large enough effect in the signal ratio in the repeat runs, not every such curve was filed as active; the % refers to the signal ratio)
Bile acid receptor (Homo sapiens), sequence (Q96RI1 whole entry, looked up): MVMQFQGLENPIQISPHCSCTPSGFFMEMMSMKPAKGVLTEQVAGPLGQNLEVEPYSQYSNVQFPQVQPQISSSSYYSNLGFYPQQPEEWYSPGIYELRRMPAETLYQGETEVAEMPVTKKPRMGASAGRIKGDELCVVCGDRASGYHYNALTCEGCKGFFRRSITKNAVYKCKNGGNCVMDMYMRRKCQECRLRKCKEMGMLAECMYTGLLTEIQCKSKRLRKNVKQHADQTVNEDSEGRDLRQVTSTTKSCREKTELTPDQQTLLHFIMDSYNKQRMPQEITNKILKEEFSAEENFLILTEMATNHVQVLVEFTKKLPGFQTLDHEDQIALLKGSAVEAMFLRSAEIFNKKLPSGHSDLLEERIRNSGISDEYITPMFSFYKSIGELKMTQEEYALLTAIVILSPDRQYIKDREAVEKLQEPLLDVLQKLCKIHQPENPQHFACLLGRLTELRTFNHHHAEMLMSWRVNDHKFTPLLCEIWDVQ
How it was run: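 Beta-lactamase reporter under UAS control in HEK 293T cells; compound exposure 16 h at 37 °C in the presence of chenodeoxycholic acid (50 uM final); signal from B/G FRET substrate after 2 h at room temperature.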

[10] = target: Bile acid receptor (Homo sapiens) (UniProt Q96RI1); experiment: qHTS assay to identify small molecule agonists of the farnesoid-X-receptor (FXR) signaling pathway (AID 743220; active = well fitted activation curve with a large enough effect in the signal ratio in the repeat runs, not every such curve was filed as active; the % refers to the signal ratio)
How it was run: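 Beta-lactamase reporter under UAS control in GeneBLAzer FXR HEK 293T cells (5000/well) measured with LiveBLAzer FRET substrate after 2 h at room temperature. Compound exposure lasted 16 h at 37C.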

Measured: Potency

COc1ccc(C(CN(C)C)C2(O)CCCCC2)cc1 (configuration not stated)
not listed: [8] | [9] | [10]
inactive: all other assays above

NNC(=S)NN
not listed: [9] | [10]
inactive: all other assays above

CCCCCCOC(=O)c1ccccc1C(=O)OCCCCCC
inactive: [1] | [2] | [3] | [4] | [5] | [7]

Cc1cc(Cl)ccc1OCCCC(=O)O
inactive: all assays above

OCC(O)CO
inactive: all assays above

COP(=O)(OC)OC
not listed: [8]
inactive: all other assays above

c1ccc(P(c2ccccc2)c2ccccc2)cc1
not listed: [7] | [9] | [10]
inactive: all other assays above

c1ccc(NNc2ccccc2)cc1
not listed: [8]
inactive: all other assays above

CCCCCCCCC(=O)NCc1ccc(O)c(OC)c1
inactive: [1] | [2] | [3] | [4] | [5] | [6]

N[C@@H](Cc1ccc(N(CCCl)CCCl)cc1)C(=O)O
not listed: [6] | [7] | [8]
inactive: all other assays above

CC(C)C(=O)OCC(C)(C)C(OC(=O)C(C)C)C(C)C (configuration not stated)
not listed: [9] | [10]
inactive: all other assays above

CCN(CC)N=O
not listed: [7]
inactive: all other assays above

Nc1ccc(-c2ccccc2)cc1
not listed: [9] | [10]
inactive: all other assays above

CCN(CC)C(=O)/C(Cl)=C(\C)OP(=O)(OC)OC
not listed: [7] | [9] | [10]
inactive: all other assays above

CCC(CC)Nc1c([N+](=O)[O-])cc(C)c(C)c1[N+](=O)[O-]
not listed: [7] | [8]
inactive: all other assays above

C#CCOS(=O)OC1CCCCC1Oc1ccc(C(C)(C)C)cc1 (configuration not stated)
inactive: [1] | [2] | [9] | [4] | [10] | [5]

O=[N+]([O-])c1cccc2ccccc12
inactive: [1] | [2] | [3] | [4] | [5]

ClC1C(Cl)C(Cl)C(Cl)C(Cl)C1Cl (configuration not stated)
not listed: [6] | [7] | [8]
inactive: all other assays above

CCCCCCCCCCCOC(=O)c1ccccc1C(=O)OCCCCCCCCCCC
not listed: [8] | [9] | [10]
inactive: all other assays above

O=C(CCl)c1ccccc1
not listed: [7] | [9] | [10]
inactive: all other assays above

c1nc[nH]n1
not listed: [7] | [8]
inactive: all other assays above

CC(C)(C)c1ccccc1O
inactive: [1] | [2] | [3] | [4] | [5]

CC(C)(OOC(C)(C)c1ccccc1)c1ccccc1
not listed: [4] | [7]
inactive: all other assays above

Clc1nc(Cl)nc(Cl)n1
not listed: [8] | [9] | [10]
inactive: all other assays above

CN(C)C(=O)Nc1ccc(Cl)cc1
not listed: [8]
inactive: all other assays above

NCc1cccnc1
not listed: [3] | [7]
inactive: all other assays above

COP(=S)(OC)Oc1ccc([N+](=O)[O-])cc1
not listed: [4] | [6] | [7]
inactive: all other assays above

CCCCC(CC)COC(=O)c1ccc(C(=O)OCC(CC)CCCC)c(C(=O)OCC(CC)CCCC)c1 (configuration not stated)
not listed: [9] | [10]
inactive: all other assays above

COc1ccc(C=O)cc1
not listed: [8] | [9] | [10]
inactive: all other assays above

CCc1cccc(CC)c1N(COC)C(=O)CCl
not listed: [3] | [7]
inactive: all other assays above

O=Cc1ccco1
not listed: [8] | [9] | [10]
inactive: all other assays above

O=P(O)(O)CCCl
not listed: [8]
inactive: all other assays above

CCCCOCCOP(=O)(OCCOCCCC)OCCOCCCC
inactive: [1] | [2] | [3] | [4] | [5] | [6]

CC(C)N(C(=O)SCC(Cl)=C(Cl)Cl)C(C)C
not listed: [3] | [7]
inactive: all other assays above

O=P(Oc1ccccc1)(Oc1ccccc1)Oc1ccccc1
not listed: [7] | [8] | [9]
inactive: all other assays above

C=C(C)C(=O)OCC1CO1 (configuration not stated)
not listed: [8]
inactive: all other assays above

NNC(N)=S
8.07 µM (active) and inactive: [2]
active: [3] 43.6 µM | [7] 32.1 µM
inactive: all other assays above

O=C(Nc1ccc(Br)cc1)c1cc(Br)cc(Br)c1O
active: [2] 1.55 µM | [4] 3.45 µM and 1.55 µM and 7.5 µM | [5] 9.74 µM and 2.45 µM and 13.3 µM | [7] 1.73 µM and 2.19 µM and 8.41 µM
inactive: [1] | [6]

Oc1cc(Cl)ccc1Cl
not listed: [3] | [9] | [10]
inactive: all other assays above

O=S(=O)(Oc1ccc(Cl)cc1)c1ccc(Cl)cc1
inactive: [1] | [2] | [4] | [5] | [8] | [6]

O=[N+]([O-])c1c(Cl)c(Cl)c(Cl)c(Cl)c1Cl
inactive: [1] | [2] | [4] | [5] | [6] | [7]

NC(=S)Nc1ccccc1
not listed: [3] | [8]
inactive: all other assays above

N#CC(Br)Br
not listed: [3] | [6] | [8]
inactive: all other assays above

CC(C)(c1cc(Cl)c(O)c(Cl)c1)c1cc(Cl)c(O)c(Cl)c1
not listed: [3] | [9] | [10]
inactive: all other assays above

COC(=O)c1sccc1S(=O)(=O)NC(=O)Nc1nc(C)nc(OC)n1
inactive: [1] | [2] | [4] | [5] | [6] | [7]

Oc1cc(Cl)ccc1Oc1ccc(Cl)cc1Cl
inactive: [1] | [8] | [6]
active: [4] 42.1 µM | [5] 56.2 µM
28 µM (active) and inactive: [2]

O=C(O)CC[N+](=O)[O-]
inactive: [1] | [2] | [4] | [5] | [6] | [7]

C=CCc1ccc(OC)cc1
inactive: [1] | [2] | [4] | [5]

Cc1ccccc1[N+](=O)[O-]
not listed: [3] | [9] | [10]
inactive: all other assays above

CC(C)c1ccc(CO)cc1
not listed: [3]
inactive: all other assays above
